# Measurements reported in PubChem BioAssay (Tox21).
# Records with an inconclusive call do not appear. Where a call stands in place of a potency, no number is given. Activity calls are given as the source filed them. Calls come from the whole dose curve; as a rule, active = well fitted cell-killing curve with a large enough effect in the repeat runs; inconclusive = weak or mixed curves; inactive = flat fitted curve, though single readings scatter.
# Assay: qHTS RealTime-Glo MT Cell Viability Assay in HepG2 cells - 24 hour (AID 1224867); note: nearly all actives have a fitted effect of over 50% in size
# Conditions: RealTime-Glo luminescence; series mostly up to 76.8 µM
# Description: U.S. Tox21 Program National Center for Advancing Translational Sciences [NCATS] NIH Chemical Genomics Center [NCGC] U.S. Environmental Protection Agency [EPA] National Institutes of Environmental Health Sciences [NIEHS] National Toxicology Program [NTP] U.S. Food and Drug Administration [FDA] Tox21 Assay Overview: Measure of cell viability is critical in the cell-base assay. Analysis of cell viability is necessary for the characterization of cell responses to cytotoxic drugs and environmental stress. A RealTime-Glo MT Cell Viability Assay to monitor cell viability in real time of continues cell culture during 40 hours of compound treatment was used to screen Tox21 10K library compounds in HepG2 cells. The RealTime-Glo MT Cell Viability Assay is a nonlytic, homogeneous, bioluminescent method to measure cell viability in real time using a simple, plate-based method. The assay involves adding NanoLuc luciferase and a cell-permeant prosubstrate to cells in culture. Viable cells reduce the proprietary prosubstrate to generate a substrate for NanoLuc luciferase. This substrate diffuses from cells into the surrounding culture medium, where it is rapidly used by the NanoLuc Enzyme to produce a luminescent signal. The signal correlates with the number of viable cells, making the assay well suited for cytotoxicity studies.
# Tox21 Assay Protocol Summary: The mixture of HepG2 cell suspension and reagents were dispensed at 600cells/6 ul/well in 1536-well tissue culture treated black solid bottom plates using a Multidrop dispenser. After the assay plates were incubated at a 37 C/5% CO2 incubator for 5 hours, 23 nL of compounds dissolved in DMSO, positive and negative controls was transferred to the assay plate by a pintool work station. The plates were incubated at 37 C for 40 hours. The luminescence intensity were measured at 0h, 8h, 16h, 24h, 32h and 40h time points using ViewLux plate reader during compound treatment.
row,SMILES,Potency
1,CS(=O)(=O)c1cc(C(F)(F)F)ccc1C(=O)c1cnoc1C1CC1,inactive
2,CC1CCC(=O)O1 (stereo not given),inactive
3,Clc1cccc(N2CCNCC2)c1,inactive
4,CC(C=O)Cc1ccc2c(c1)OCO2 (stereo not given),inactive
5,CC(Oc1ccc(Oc2ncc(C(F)(F)F)cc2Cl)cc1)C(=O)O (stereo not given),inactive
6,CCOP(=S)(OCC)Oc1nc(Cl)n(C(C)C)n1,inactive
7,CCOC(=O)C(c1c(O)c2ccccc2oc1=O)c1c(O)c2ccccc2oc1=O,inactive
8,COc1cc(OC)nc(Oc2cccc(Oc3nc(OC)cc(OC)n3)c2C(=O)O)n1,inactive
9,O=NN1CCN(N=O)CC1,inactive
10,O=[N+]([O-])c1ccc(CBr)cc1,inactive
11,C[C@@H]1CN(C2CCC(C#N)(c3ccc(F)cc3)CC2)CC[C@]1(C(=O)O)c1ccccc1 (stereo not given in full),inactive
12,CNC(=O)Oc1ccccc1C1OCCO1,inactive
13,O=[N+]([O-])c1cccc2c([N+](=O)[O-])cccc12,inactive
14,COc1cc(OC)nc(NC(=O)NS(=O)(=O)c2ncccc2OCC(F)(F)F)n1,inactive
15,O=[N+]([O-])c1cccc2cccnc12,inactive
16,CCCSP(=S)(OCC)Oc1ccc(Cl)cc1Cl (stereo not given),inactive
17,CC(Cl)(Cl)[N+](=O)[O-],inactive
18,C[C@]12CC[C@H]3[C@@H](CCC4=CC(=O)CC[C@@]43C)[C@@H]1CC[C@@H]2C(=O)O,inactive
19,C[C@]1(O)CC[C@H]2[C@@H]3CCC4=CC(=O)CC[C@]4(C)[C@@]3(F)[C@@H](O)C[C@@]21C,inactive
20,C=C(C)[C@@H]1CC=C(C=O)CC1,inactive

row,SMILES,Potency
1,COP(N)(=S)Oc1ccccc1C(=O)OC(C)C (stereo not given),inactive
2,COC(=O)C(c1ccccc1)C1CCCCN1 (stereo not given),inactive
3,CCCCOC(=O)[C@@H](C)Oc1ccc(Oc2ccc(C#N)cc2F)cc1,inactive
4,ClCCOCOCCCl,inactive
5,Cc1ncc2n1-c1ccc(Cl)cc1C(c1ccccc1F)=NC2,inactive
6,CN1C(=S)CN=C(c2ccccc2)c2cc(Cl)ccc21,inactive
7,O=[N+]([O-])c1cc(Cl)c(Cl)c(Cl)c1,inactive
8,CC(C1CC1)C(O)(Cn1cncn1)c1ccc(Cl)cc1 (stereo not given),inactive
9,COC(C)(C)C,inactive
10,C(CCOCC1CO1)COCC1CO1 (stereo not given),inactive
11,NC1=NC(=O)C(c2ccccc2)O1 (stereo not given),inactive
12,Nc1cnn(-c2ccccc2)c(=O)c1Cl,inactive
13,c1cc[c]([Hg][c]2ccccc2)cc1,inactive
14,ClC(Br)Br,inactive
15,Nc1n[nH]c(N)n1,inactive
16,CCCCCCBr,inactive
17,C[N+](=O)[O-],inactive
18,CCOP(=O)(OCC)OP(=O)(OCC)OCC,inactive
19,C[C@H]1CCC[C@H](O)CCCCCc2cc(O)cc(O)c2C(=O)O1,inactive
20,COc1cc2c(cc1OC)[C@@]13CCN4CC5=CCO[C@H]6CC(=O)N2[C@H]1[C@H]6[C@H]5C[C@H]43,inactive
